# According to ChEMBL document CHEMBL1201862, “PubChem BioAssay data set” (2004):
# Values joined by “and” are separate entries in the source; they are usually repeats but may differ in a detail not shown here. Identical values can stand only once. The whole screen tested about 400,000 compounds, of which about 2,100 (0.53%) were called active. Roughly 14% stayed inconclusive and do not appear here. The sample holds actives, similar compounds and a random draw of the others, so the mix is not that of the screen. The rule behind the calls is not given here.
# Target: Ataxin-2 (Homo sapiens) (UniProt Q99700)
# Assay: qHTS for Inhibitors of ATXN expression.
# Format: functional
# Sequence of Ataxin-2 (Homo sapiens) (Q99700 whole entry): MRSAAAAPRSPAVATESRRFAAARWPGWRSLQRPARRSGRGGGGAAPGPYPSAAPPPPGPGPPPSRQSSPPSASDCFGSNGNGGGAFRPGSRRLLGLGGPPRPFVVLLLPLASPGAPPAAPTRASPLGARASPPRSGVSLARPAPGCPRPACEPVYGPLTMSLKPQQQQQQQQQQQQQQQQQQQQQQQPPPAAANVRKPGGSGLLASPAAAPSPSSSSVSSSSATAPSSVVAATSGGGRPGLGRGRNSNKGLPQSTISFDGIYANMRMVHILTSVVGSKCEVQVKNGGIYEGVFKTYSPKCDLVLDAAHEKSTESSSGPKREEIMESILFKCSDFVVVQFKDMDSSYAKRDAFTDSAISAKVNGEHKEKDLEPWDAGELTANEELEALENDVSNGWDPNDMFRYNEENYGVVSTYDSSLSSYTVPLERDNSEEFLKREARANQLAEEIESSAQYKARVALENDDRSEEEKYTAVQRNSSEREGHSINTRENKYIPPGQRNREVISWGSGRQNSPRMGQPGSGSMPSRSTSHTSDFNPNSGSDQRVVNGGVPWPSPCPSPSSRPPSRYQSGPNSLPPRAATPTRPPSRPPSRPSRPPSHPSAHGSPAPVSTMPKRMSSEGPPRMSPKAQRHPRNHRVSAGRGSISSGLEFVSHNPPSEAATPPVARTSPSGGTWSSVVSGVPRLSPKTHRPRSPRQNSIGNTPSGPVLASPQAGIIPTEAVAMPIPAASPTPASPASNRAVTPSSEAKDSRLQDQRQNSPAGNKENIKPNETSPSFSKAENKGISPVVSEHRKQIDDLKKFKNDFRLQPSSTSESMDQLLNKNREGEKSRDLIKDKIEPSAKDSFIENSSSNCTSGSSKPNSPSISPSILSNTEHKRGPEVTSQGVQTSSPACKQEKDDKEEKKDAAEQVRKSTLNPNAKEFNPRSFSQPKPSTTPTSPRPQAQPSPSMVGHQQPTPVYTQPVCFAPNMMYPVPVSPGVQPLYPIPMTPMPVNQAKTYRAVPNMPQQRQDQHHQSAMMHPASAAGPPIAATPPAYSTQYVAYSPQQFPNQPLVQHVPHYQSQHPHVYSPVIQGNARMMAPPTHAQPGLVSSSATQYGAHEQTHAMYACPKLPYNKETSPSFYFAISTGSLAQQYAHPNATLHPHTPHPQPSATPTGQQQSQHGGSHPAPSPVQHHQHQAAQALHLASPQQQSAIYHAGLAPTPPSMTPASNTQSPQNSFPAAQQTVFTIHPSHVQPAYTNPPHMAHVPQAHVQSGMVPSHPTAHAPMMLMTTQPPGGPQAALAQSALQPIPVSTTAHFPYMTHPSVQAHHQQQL
row,Compound,Potency
1,COc1ccc(CCNC(=O)CCCn2c(=O)c3ccccc3n(Cc3cccc(Cl)c3)c2=O)cc1OC,39.8 µM (active)
2,Cc1ccc(Nc2nc(-c3ccncc3)cs2)cc1,inactive
3,Cc1cc(C)cc(OCC(=O)NC2CCCc3ccccc32)c1 (centres undefined),inactive
4,Cc1nc(NC(=O)CSc2nnc(C3CC3)n2C)sc1C,inactive
5,CN(CC(=O)Nc1ccccc1Cl)C(=O)CN1C(=O)NC(c2ccccc2)(c2ccccc2)C1=O,inactive
6,CC(=O)Nc1ccc(C(=O)Nc2ccncc2)cc1,inactive
7,Cc1ccc(C2=CC(c3ccc(N(C)C)cc3)n3nnnc3N2)cc1 (centres undefined),inactive
8,CN(C)/C=N/c1nc2nccc(-c3cccs3)n2n1,inactive
9,CCN1CCN(c2cc(-c3ccccc3)nc3cc(-c4cccc(F)c4)nn23)CC1,17.8 µM (active)
10,N#Cc1c(N)n(-c2ccccc2)c(=O)c2cc([N+](=O)[O-])ccc12,inactive
11,CC1=C(C)C(C)=C(C#N)C(=C(C#N)C#N)N1,inactive
12,Cc1ccc(C)c(OCC(O)CN2CCC(Cc3ccccc3)CC2)c1 (centres undefined),39.8 µM (active)
13,CNc1nc(N)c([N+](=O)[O-])c(NCC2CCCO2)n1 (centres undefined),inactive
14,CC(C)(C)c1ccc2c(c1)N(CC(=O)N1CCCC1)C(=O)CO2,inactive
15,Cc1ccc(S(=O)(=O)c2cc3ccc(O)cc3oc2=O)cc1C,inactive
16,CCOC(=O)c1cc2c(=O)n3ccccc3nc2n(CCCOC)/c1=N\C(=O)c1ccncc1,inactive
17,Cc1cc(NC(=O)C(C)SCC(=O)O)no1 (centres undefined),inactive
18,CCN(CC(=O)NCc1cccs1)C(=O)c1ccccc1F,inactive
19,CCN(CC)c1ccc2ccc(=O)oc2c1,inactive
20,COc1cc(C(=O)N2C(=O)c3cccc(N)c3C2=O)cc(OC)c1OC,inactive
21,CS(=O)(=O)c1ccc([S+]([O-])CC(=O)OCc2ccccc2)c([N+](=O)[O-])c1 (centres undefined),26.7 µM (active)
22,COc1ccccc1CC(NC(C)=O)C(=O)NC1CCN(C(=O)NCc2ccccc2)CC1 (centres undefined),inactive
23,NC(Cc1ccc([N+](=O)[O-])cc1)=NOC(=O)c1cccc(Br)c1,inactive
24,O=C(COC(=O)COc1cccc2ccccc12)NCC(F)(F)F,inactive
25,COc1ccc(-c2nc(C#N)c(N3CCCCC3)o2)cc1,inactive

row,Compound,Potency
1,CC(C)=CCc1c(-c2ccc(O)cc2O)oc2cc3c(c(O)c2c1=O)C=CC(C)(C)O3,39.8 µM (active)
2,Cc1cc(F)ccc1S(=O)(=O)Nc1ccc2c(c1)CCCN2C(=O)c1cccs1,39.8 µM (active)
3,O=C(COc1ccccc1F)Nc1ccc(Cl)c(-c2nc3ccccc3[nH]2)c1,39.8 µM (active)
4,O=C1C=CC(=O)N1CCNc1ncc(C(F)(F)F)cc1Cl,35.5 µM (active)
5,COCCCn1c(=N)c(C(=O)NCc2ccco2)cc2c(=O)n3ccccc3nc21,inactive
6,CC(C)(C)C(=O)/C=c1\s/c(=C\c2ccc(-c3ccc([N+](=O)[O-])cc3)o2)c(=O)n1CC(=O)NC(N)=O,inactive
7,O=C(O)c1ccc(Cn2cc(/C=C\[N+](=O)[O-])c3ccccc32)o1,inactive
8,CC(C)Oc1ccc(C(CCN)C2CCCCC2)cc1 (centres undefined),25.1 µM (active)
9,CN(C)C=O.CN(C)c1ccc(/C=C/c2nc3ccccc3c(=O)n2-c2ccc(C(=O)O)cc2)cc1,inactive
10,CCOC(=O)c1sc(NC(=O)CSc2nc3c(cc2C#N)CCCCCC3)c(C#N)c1C,inactive
11,Brc1ccc(-c2nnc3sc(CNCc4ccc5c(c4)OCO5)cn23)cc1,inactive
12,Cc1noc(C)c1COc1ccc(C(=O)NCCc2ccc(S(N)(=O)=O)cc2)cc1,inactive
13,CCn1c(SCc2ccc(F)cc2)nc2c(c1=O)SCC2,inactive
14,O=c1oc2ccccc2n1CCn1c2ccccc2c2nc3ccccc3nc21,44.7 µM (active)
15,CC(=O)[C@]1(O)Cc2c(O)c3c(c(O)c2[C@@H](O[C@H]2C[C@H](N)[C@H](O)[C@H](C)O2)C1)C(=O)c1ccccc1C3=O,35.5 µM (active) and 20 µM (active)
16,COC(=O)c1ccc(S(=O)(=O)NCc2ccco2)o1,inactive
17,CC(=O)Nc1cc(-c2ccc(N3CCN(C)CC3)cc2)cn2c(-c3ccc(F)cc3)cnc12,35.5 µM (active)
18,Cc1ccc(OC(=O)c2ccncc2)c(C)c1,inactive
19,COc1ccc(C2CC(c3ccc(Cl)cc3)=NN2c2ccc(S(N)(=O)=O)cc2)cc1 (centres undefined),inactive
20,CCOC(=O)c1cc2c(=O)n3ccccc3nc2n(CCCOC)/c1=N\C(=O)C(C)Oc1ccccc1 (centres undefined),inactive
21,COc1ccc2c(c1)C(=O)N(c1ccc(C)cc1C)C(=O)C2,35.5 µM (active)
22,CCc1cc2ccc(OC)cc2nc1SCC(=O)N1CCN(C(=O)c2ccco2)CC1,25.1 µM (active)
23,CCOc1ccc(CCNC(=O)Cn2ncn3nc(-c4ccc(OC)cc4)cc3c2=O)cc1OCC,inactive
24,O=c1c2cc(N3CCOCC3)ccc2[nH]c(=S)n1CCc1ccccc1,inactive
25,C(=Cc1cnc2ccccc2n1)c1ccc2c(c1)OCO2,inactive

row,Compound,Potency
1,CCC(c1ccc(O)c(O)c1)C(CC)c1ccc(O)c(O)c1 (centres undefined),31.6 µM (active)
2,COc1cccc(-n2c(C)cc(/C=C3/C(=N)N4C(=NC3=O)SN=C4S(C)(=O)=O)c2C)c1,inactive
3,O=C(c1cc2cc(Br)ccc2s1)N1CCOCC1,inactive
4,COC(=O)c1ccc(CSc2cc(C)c3cccc(C)c3n2)o1,inactive
5,CCOc1ccccc1N(CC(=O)Nc1ccccc1Br)S(=O)(=O)c1ccccc1,inactive
6,CCCCN(C)CC(O)Cn1cc(/C=C/C(=O)c2ccc(Br)cc2)c2ccccc21 (centres undefined),inactive
7,CCCCOc1ccc(C(=O)CCN2CCOCC2)cc1,23.8 µM (active)
8,Oc1nc2c(O)ncnc2nc1-c1ccccc1,inactive
9,CCOc1ccc(Nc2oc(/C=C/c3cccc(OC)c3)nc2C#N)cc1,inactive
10,Cc1ccc2nc(-c3ccc(NS(=O)(=O)c4ccc(F)cc4)cc3)sc2c1,inactive
11,CCSc1ccc(-c2nn(-c3ccccc3)cc2/C=C(/C#N)C(=O)NC)cc1,inactive
12,CC(C)N1CCN(CC2COc3ccccc3O2)CC1 (centres undefined),inactive
13,Cc1ccc(/C=C2\SC(=S)N(CCC(=O)NNC(=O)c3ccncc3)C2=O)cc1,inactive
14,O=C1Nc2cc(C(=O)N3CCC(N4CCCCC4)CC3)ccc2S/C1=C\c1ccccc1,39.8 µM (active)
15,CCN(c1ccc(N/C=C2/C(=O)N(Cc3ccc(OC)cc3)C(=O)c3ccccc32)cc1)C(C)C,inactive
16,CC(=O)/N=c1\c(C#N)cc2c(=O)n3cccc(C)c3nc2n1CCCOC(C)C,inactive
17,Cc1ccc2c(CN(C)Cc3ccccc3)cc(=O)oc2c1C,inactive
18,COc1ccc(-c2cc(C(=O)Oc3ccccc3)c3cc(C)ccc3n2)cc1,35.5 µM (active)
19,COc1ccc(C(=O)/C=C/C(=O)N(CC(=O)NCCC(C)C)Cc2cccs2)c(O)c1,31.6 µM (active)
20,N#Cc1c(N)n(CCCN2CCOCC2)c2nc3ccccc3nc12,inactive
21,COc1cccc(C2CN(c3ccc(F)cc3F)N=C2c2cccs2)c1OC (centres undefined),inactive
22,C[C@H]1CN([C@@H](C)CO)C(=O)Cc2cc(NC(=O)CCC(F)(F)F)ccc2O[C@H]1CN(C)Cc1ccc(C(F)(F)F)cc1,39.8 µM (active)
23,CCCCc1ccc(NC(=O)CSc2nc(=O)n(CCN(CC)CC)c3c2CCCC3)cc1,39.8 µM (active)
24,Cc1cccc(N2C(=O)c3cccc4c(N(C)CCO)ccc(c34)C2=O)c1,inactive
25,O=[N+]([O-])c1ccc(C2=NN(c3ccccc3)C(c3ccco3)C2)cc1 (centres undefined),inactive

row,Compound,Potency
1,CCCCCCSc1cc(-c2nc3cc(C)ccn3c2NCCCC)ccc1OC,35.5 µM (active)
2,N=c1oc2c3c4c(cc2cc1C(=O)Nc1ccccc1)CCCN4CCC3,inactive
3,Cc1ccc2sc(N(CCCN(C)C)C(=O)c3ccc(S(=O)(=O)N(C)Cc4ccccc4)cc3)nc2c1C,31.6 µM (active)
4,CCN(CC)CCCNC(=O)CSc1nc(C)cc(C)n1,inactive
5,CC[C@@H](C)[C@H](NC(=O)OC(C)(C)C)c1nnc(S(=O)(=O)Cc2cc(C)ccc2C)o1,39.8 µM (active)
6,CCN(CC)c1ccc(C(=O)OCC(=O)N(C(C)C)C(C)C)cc1,inactive
7,COc1ccc(C(=O)N/N=C/c2sc3ccccc3c2O)cc1,inactive
8,O=C(Cn1c(SCC(=O)Nc2ccc(F)cc2)nc2ccccc21)NCc1ccccc1Cl,39.8 µM (active)
9,Cc1ccc(NC(=O)CN(C)C(=O)Cn2ncc(Cl)c(Cl)c2=O)cc1,28.2 µM (active)
10,COc1ccc(-c2cc3ccc(O)cc3oc2=O)cc1,inactive
11,Nc1cccc2c1C(=O)N(CCOc1ccccc1F)C2=O,inactive
12,COc1ccc(C2CC(c3ccccc3F)=NN2c2ccc(S(N)(=O)=O)cc2)cc1 (centres undefined),inactive
13,Oc1ncnc(O)c1C(c1ccc(F)cc1)c1c(O)ncnc1O,inactive
14,O=C(O)c1cc(Sc2ccc(Br)cc2)nc2ccccc12,inactive
15,Cc1sc(NC(=O)c2ccco2)nc1-c1ccc2c(c1)CC(C)N2C(=O)C1CC1 (centres undefined),28.2 µM (active)
16,CC(C)C[C@H](NC(=O)c1[nH]cnc1C(=O)N[C@H](C)c1ccccc1)C(=O)OC(C)(C)C,39.8 µM (active)
17,O=c1c2ccccc2n(CC(O)CN2CCOCC2)c2ccccc12 (centres undefined),inactive
18,O=C(N/N=C/c1cn(Cc2ccccc2)c2ccccc12)c1ccncc1,inactive
19,CN(C)CCOCCOc1ccc(Cl)c2ccccc12,inactive
20,O=C(NC1CCCC1)c1[nH]nc2ccccc12,inactive
21,Nc1nnc(SCC(=O)NNC(=O)c2ccc([N+](=O)[O-])cc2)s1,inactive
22,COc1ccc(Br)cc1/C=C/C(=O)NC(=S)Nc1ccc(Cl)c(C(=O)O)c1,inactive
23,O=C(Cc1cccs1)N1CCN=C1SCc1ccccc1Cl,inactive
24,COc1ccc([C@H]2/C=C\CN(C(=O)CC(C)(C)C)[C@@H](C)C(=O)N2Cc2ccc(F)cc2)cc1,35.5 µM (active)
